TEAD-YAP block – TEAD-YAP interaction inhibition; HEK-TIYL cells, TEAD-Gal4/YAP UAS-luciferase luminescence; inhibition, % at 9.12 µM; 640,000 tested, 1.4% active; AID 1259422; in the data active = inhibition above about 32%;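 note: 0% = median of test compound wells and 100% = reference inhibitor wells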
MITF inh – inhibitors of human MITF | AID 1259374 | AlphaScreen MITF homodimerization, bead proximity signal | O75030 | inhibition, % at 2.6 µM | 650,000 tested, 0.91% active; in the data active = inhibition above about 50%;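 note: 0% = vehicle wells with protein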
FBW7 activator – human FBW7 E3 ligase activation, primary screen. Q969H0. AlphaScreen FBW7–phospho-cyclin E peptide binding, activator screen. normalized activity (activation), % at 26.1 µM. 650,000 tested, 0.13% active. AID 1259310; in the data active = normalized activity above about 1.9%;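 note: purified mutant Fbw7 with reduced substrate affinity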
Target sequence (Q969H0 whole entry, looked up): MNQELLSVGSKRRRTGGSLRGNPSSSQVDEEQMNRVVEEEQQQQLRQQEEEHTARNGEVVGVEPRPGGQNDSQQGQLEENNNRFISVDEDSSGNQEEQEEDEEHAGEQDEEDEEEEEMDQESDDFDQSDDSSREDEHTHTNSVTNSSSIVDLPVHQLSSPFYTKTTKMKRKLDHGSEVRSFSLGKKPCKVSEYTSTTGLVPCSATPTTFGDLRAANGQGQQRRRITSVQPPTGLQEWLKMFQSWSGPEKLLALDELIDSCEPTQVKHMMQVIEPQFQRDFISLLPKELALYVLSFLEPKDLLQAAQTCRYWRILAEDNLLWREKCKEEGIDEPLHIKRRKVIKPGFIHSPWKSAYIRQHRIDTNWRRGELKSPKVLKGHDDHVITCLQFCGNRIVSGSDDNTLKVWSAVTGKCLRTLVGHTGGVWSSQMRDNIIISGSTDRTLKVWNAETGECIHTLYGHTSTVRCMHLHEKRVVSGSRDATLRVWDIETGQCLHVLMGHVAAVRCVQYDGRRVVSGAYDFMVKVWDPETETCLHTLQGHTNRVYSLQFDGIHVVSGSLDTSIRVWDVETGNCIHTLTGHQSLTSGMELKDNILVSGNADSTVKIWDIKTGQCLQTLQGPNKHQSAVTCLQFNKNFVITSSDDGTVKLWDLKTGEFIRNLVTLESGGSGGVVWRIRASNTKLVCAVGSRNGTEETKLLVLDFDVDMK
GPR151 ag – activators of human GPR151. Q8TDV0. PathHunter beta-arrestin GPR151 cells, luminescence. activation, % at 11.2 µM. 650,000 tested, 1% active; in the data active = activation above about 4.9%;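 note: 0% = median of compound wells and 100% = cells with positive control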
GPR151 conf act – confirmation of human GPR151 activators; shares compounds with GPR151 ag; AID 1508609; 6,700 tested, under 10 active; activation, % at 11.2 µM; GPR151 PathHunter beta-arrestin cells, luminescence, 90 min; % of EA-reagent control over plate median;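 active = mean percent activation across replicates above the confirmation screen cutoff of 4.91%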
GPR119 counter – GPR119 activation, counter-screen for GPR151 activators | shares compounds with GPR151 ag | GPR119 PathHunter beta-arrestin cells, luminescence, 90 min; 0 = compound-well median, 100 = enzyme-acceptor control | activation, % at 11.2 µM | 6,700 tested, 0.3% active | AID 1508611;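 active = mean percent activation in the counterscreen above 29.09%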;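 note: counterscreen on off-target GPR119 to flag nonselective hits from the GPR151 activator screen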
Numbers without * were called inactive; . = no result shown. Sampled rows, rich in hits. Any-hit rate of the full collection: about 3.5%.

SMILES | TEAD-YAP block | MITF inh | FBW7 activator | GPR151 ag | GPR151 conf act | GPR119 counter
CC(O)CNc1nc2ccccc2n1CC(=O)N1CCc2ccccc21 (stereo not drawn) | 6.5 | 0.0 | -0.2 | 10.0* | -0.5 | 8.6
CCOC(=O)C1CCN(c2c(NCCCc3ccccc3)c(=O)c2=O)CC1 | -4.5 | 4.1 | -0.2 | 9.9* | 0.3 | 3.8
CCCCCCCCCCCCCC/C(C(=O)O)=C(\C)C(=O)O | 6.1 | 14.6 | 0.0 | 9.5* | 2.2 | -3.5
CCOc1cc(CN2CCN(S(=O)(=O)CC)CC2)ccc1OC | 3.0 | 34.8 | 0.0 | 0.1 | . | .
COc1ccc(Cn2nccc2N)cc1OC | -2.3 | 2.0 | 0.3 | 13.8* | 2.0 | 7.0
O=C(CSCc1ccccc1)N1CCC(Cc2ccccc2)CC1 | -42.6 | 6.1 | 0.6 | 6.0* | -0.2 | 1.0
COc1ccc(-c2noc(CNC(=O)Cc3ccc(OC)c(OC)c3)n2)cc1 | 7.5 | 6.3 | 0.8 | 5.1* | -1.0 | -15.5
CCCCCC1CCc2nc(/C=C/c3ccccc3)ccc2C1 (stereo not drawn) | 2.4 | 12.2 | 0.3 | 6.0* | -1.2 | -7.0
Cc1ccccc1C(=O)NC(CCC(=O)NN)C(=O)NN (stereo not drawn) | 9.0 | 2.8 | 0.2 | 0.6 | . | .
COc1ccc2cc(C(N)=O)c(=Nc3ccc(C(=O)O)cc3)oc2c1 | 2.6 | 15.7 | 0.1 | -0.6 | . | .
CCCOc1ccccc1/C=C1/C(=O)ON=C1C | 5.7 | 19.3 | 0.0 | 7.4* | -0.8 | -2.5
COc1cccc2cc(-c3ccccc3)c(=O)oc12 | -19.6 | -3.2 | 0.0 | -7.9 | . | .
O=C(CSc1nnc(-c2ccco2)o1)c1ccc2c(c1)OCCO2 | 10.5 | 12.2 | 0.0 | 11.7* | 0.2 | -5.1
Cc1[nH]c2ccccc2c1CN1CCC2(CCC(CNC(=O)c3ccnn3C)O2)CC1 (stereo not drawn) | -4.2 | 4.8 | -0.1 | -0.1 | . | .
Cc1ccc(N=C2NC(=O)/C(=C\c3ccc(C(C)C)cc3)S2)cc1 | 0.3 | 8.9 | -0.1 | 0.2 | . | .
CCOc1ccc(C(=O)Nc2nnc(S(=O)(=O)N3CCCCC3)s2)cc1 | -16.2 | 9.2 | 0.1 | 5.0* | 0.4 | -0.8
Cc1ccc(C)c(OCCN2CCNCC2)c1 | 5.8 | 35.3 | 0.1 | 9.0* | 0.4 | 1.6
COc1ccccc1C(=O)Nc1ccc2oc(-c3ccc(C(C)(C)C)cc3)nc2c1 | 5.3 | 9.5 | 0.0 | 6.2* | 0.9 | -2.2
O=C(Nc1cc(-c2cccs2)nn1CCO)C1c2ccccc2Oc2ccccc21 | 3.8 | 0.4 | -0.2 | 8.0* | 0.4 | 9.3
CN1CCN(CCCNC(=O)CCCNC(=O)Cn2cnc3sc4c(c3c2=O)CCCC4)CC1 | -4.5 | 13.7 | 0.1 | 6.0* | -0.3 | -0.3
CC(=O)c1cccc(NC(=O)COc2c(C)cccc2C)c1 | -6.5 | -13.6 | -0.3 | 5.2* | -0.2 | -11.5
O=C(NCc1ccccc1)c1ccnc(Nc2ccccc2)c1 | -0.7 | 9.4 | 0.5 | -1.0 | . | .
CC(=O)N(C)c1ccc(N=Cc2ccc(O)cc2O)cc1 | 3.3 | 12.1 | 0.2 | -0.9 | . | .
Cn1cccc1C(=O)OCC(=O)NC(=O)NCc1ccccc1 | 3.2 | 6.9 | 0.5 | 6.2* | 1.9 | 13.3
CCC(C)N(C(=O)c1csnn1)C(C(=O)NCc1ccc(F)cc1)c1ccco1 (stereo not drawn) | -11.1 | -4.7 | 1.0 | 7.2* | 1.0 | 3.5
SMILES | TEAD-YAP block | MITF inh | FBW7 activator | GPR151 ag | GPR151 conf act | GPR119 counter
COc1cc2c(c(OC)c1OC)-c1c(cc3c(c1OC)OCO3)CC(C)C(C)C2 (stereo not drawn) | -3.0 | -2.1 | -0.1 | -0.2 | . | .
NC(=O)c1cc(NC(=O)c2ccco2)ccc1N1CCCCC1 | -39.6 | -5.5 | 0.2 | 6.5* | 0.1 | 10.2
C/C(=N\Nc1nnc2c(n1)[nH]c1ccccc12)c1ccc([N+](=O)[O-])cc1 | -25.7 | 7.1 | 0.1 | 5.9* | 0.3 | -16.5
CCc1ccccc1NC(=O)c1cc(S(=O)(=O)NC2CCCCC2)ccc1F | 5.4 | -8.1 | -0.1 | -0.6 | . | .
NC(=O)c1ccccc1OCC(=O)Nc1cccc(C(F)(F)F)c1 | -69.5 | -1.4 | -0.2 | -0.1 | . | .
CCCCOc1ccc(C(=O)Nc2sc(C)c(C)c2C#N)cc1 | -5.5 | -2.3 | -0.1 | 8.3* | -0.6 | 8.1
COc1cc(/C=C2/C(=O)NN(c3cccc(C)c3)C2=O)cc([N+](=O)[O-])c1O | 2.8 | 3.4 | 0.0 | -0.9 | . | .
COc1cc(NC(=O)Nc2nnc(N3CCCCC3)s2)cc(OC)c1 | -2.1 | -4.3 | -0.1 | 5.3* | -0.9 | -14.5
COc1ccc(C(=O)N2CCN(c3ccc(F)cc3)CC2)c(OC)c1 | 13.6 | 15.8 | 0.2 | -1.0 | . | .
CC(=O)c1ccc(NC(=O)Nc2ccc(C)cc2OC(F)F)cc1 | -3.5 | -8.6 | 0.1 | -0.4 | . | .
O=C(NCc1ccsc1)c1ccc(Cl)s1 | -11.6 | 5.1 | -0.1 | -1.0 | . | .
Cc1sc(NC(=O)CCOc2ccccc2)c(C#N)c1C | 5.8 | -5.2 | -0.1 | 6.9* | -0.7 | 3.8
CC(C)(C)c1csc2ncc(C(=O)NCc3cccs3)c(=O)n12 | -0.6 | 1.1 | -0.1 | 5.2* | -0.1 | -0.6
COc1cccc(Nc2cc(N3CCCCC3)c3noc4c3c2C(=O)c2ccccc2-4)c1 | 0.1 | 41.2 | -1.4 | -1.5 | . | .
CC(C)C(=O)Nc1cccc(NC(=O)c2cccc(Br)c2)c1 | -6.1 | -8.0 | 0.3 | 0.1 | . | .
O=C1N[C@H](Cc2ccccc2)C(=O)N2CCN(C(=O)c3cc(F)ccc3F)C[C@H]12 | -7.7 | 2.6 | 0.0 | -0.1 | . | .
CC(C)CCNC(=O)c1ccc(N(Cc2ccccc2Cl)S(C)(=O)=O)cc1 | -2.4 | 23.8 | 0.2 | 7.9* | 0.0 | -7.1
CN(C)c1ccc(/C=C\c2nc3ccccc3c(=O)n2-c2cccc3ccccc23)cc1 | 8.0 | 6.4 | 0.1 | -1.2 | . | .
COc1ccc(Cc2nnc(Nc3cc(Cl)ccc3C)[nH]c2=O)cc1 | -2.6 | 13.2 | 0.1 | 5.0* | 0.0 | 14.3
CCOC(=O)c1c(NC(=O)CSc2nnc(CNC(=O)c3ccc([N+](=O)[O-])cc3)n2Cc2ccccc2)sc2c1CCC2 | -5.2 | 13.3 | 0.4 | 0.9 | . | .
CN(C)c1ccc(-c2cnc3ccc(NCc4ccccn4)nn23)cc1 | 9.4 | -1.8 | 0.0 | 1.0 | . | .
CC(=O)NCC(=O)NCC1Cc2cc(-c3cnccn3)cc(Cl)c2O1 (stereo not drawn) | -12.6 | -3.9 | 0.0 | 4.9* | -0.7 | -2.0
CC1=Nc2ccccc2/C1=C/c1c(O)n(-c2ccccc2)c(=S)[nH]c1=O | -14.1 | 20.1 | 0.7 | -0.4 | . | .
Cn1cc(Br)c(C(=O)NNC(=O)c2ccc(CSc3ncccn3)cc2)n1 | 6.9 | 19.2 | 0.4 | 0.8 | . | .
O=C(CCCc1ccccc1)N1CCC2(CC1)NC(=O)N(Cc1ccc(Cl)cc1)C2=O | 9.6 | 5.6 | -0.1 | 0.2 | . | .

High-throughput results (PubChem BioAssay)
